From PubChem BioAssay
VACV E9 pol inh = inhibitors of vaccinia virus processive DNA synthesis (E9 polymerase); in vitro processive DNA synthesis, absorbance read-out; stronger effect = lower value; normalized absorbance, % (concentration not given with the values); hit rate 0.94% among 46,000; AID 493162; in the data active means normalized absorbance mostly below about 85%, no sharp cut-off; inactive means mostly above about 86%
The depositor's hits bear a star; ! = not active in a repeat. This is one part of a sample in which hits are shown more often than they occur.

SMILES | VACV E9 pol inh
CC(=O)NC1=NC(=O)/C(=C/c2ccc(-c3ccc4c(c3)COC4=O)o2)S1 | 100
CCN1CCN(CCCNC(=O)c2cc3cc4ccc(Cl)cc4nc3o2)CC1 | 94
CN1CCN(c2cc(-c3ccccc3)nc3ccccc23)CC1 | 79*
O=c1[nH]c(-c2cccnc2)nc2sc3c(c12)CCCC3 | 86
CCCC(CCC)C(=O)Nc1cc(C(=O)O)cc(C(=O)O)c1 | 100
OCn1nc(-c2ccc(Cl)cc2Cl)oc1=S | 100
O=C(CNc1ccc(Cl)cc1)c1cc2ccccc2oc1=O | 85
NC(N)=Nc1nc(-c2ccccc2)c2ccccc2n1 | 51*
CC(=O)Oc1c(Sc2ccccc2)c(C)nn1C(C)(C)C | 83*
Cc1cc2cc(CNC(=O)C34CC5CC(CC(C5)C3)C4)ccc2n1C | 105
O=c1oc2ccccc2cc1S(=O)(=O)c1ccc(F)cc1 | 104
CC1CCCC(C)N1CCCNC(=O)NCc1noc2ccccc12 (stereo not drawn) | 100
CS(=O)(=O)NCC(O)Cn1c2ccccc2c2ccccc21 (stereo not drawn) | 107
CCOc1ccc(NC(=O)C2CCCN2c2nnc(N3CCCC3=O)s2)cc1 (stereo not drawn) | 97
COc1ccc(-n2nc3c(c2NC(=O)C2CCCCC2)CSC3)cc1 | 91
O=C(CSC1CCCC1)c1ccccc1Br | 102
CN(C)CC(O)Cn1c2ccccc2c2ccccc21 (stereo not drawn) | 81
CCC(Sc1nc2ccncc2[nH]1)C(=O)NCCc1ccccc1 (stereo not drawn) | 100
COc1cc2[nH]c(=O)n(CCCC(=O)N3CCN(c4cccc(Cl)c4)CC3)c(=O)c2cc1OC | 88
CCOC(=O)c1ccc(CN)cc1 | 98
Cc1ccc(/C=C2/Sc3ccccc3NC2=O)cc1 | 99
O=Nc1c(-c2c(O)[nH]c3ccccc23)[nH]c2ccccc12 | 83*
CC(=O)Nc1sccc1C(=O)O | 92
CN(C)CC(O)Cn1c2ccc(Cl)cc2c2cc(Cl)ccc21 (stereo not drawn) | 27*
COC(=O)c1cccc2c1-c1ccccc1/C2=N/O | 58*
SMILES | VACV E9 pol inh
Cc1cc(-c2nn(C)c(=O)c3ccccc23)cc(C)c1OCC(=O)NN | 106
CN(Cc1ccccc1)Cc1csc2c1CCCC2 | 89
Cc1cc(O)c(CN2CCN(C)CC2)c2oc(=O)c3ccccc3c12 | 81*
Cc1ccc(Cn2nnc3c(=O)n(Cc4cccc(C)c4)cnc32)cc1 | 96
COc1ccccc1C=Nc1ccc2c(c1)nc(C)n2Cc1ccccc1 | 100
COC(=O)c1cccc(NC(N)=S)c1 | 97
CN(C)c1ccc(C2=CC=CC(=C3C=CC(=[N+](C)C)C=C3)O2)cc1 | 39*
Cc1ccc(-n2cnc3cc(N=Cc4ccc(N(C)C)cc4)ccc32)cc1 | 100
O=c1[nH][nH]c(=O)n1CCCc1cc2cccc3ccc4cccc1c4c32 | 63*
Cc1ccccc1NC(=O)CC(C(=O)O)N(C)C (stereo not drawn) | 100
CCOC(=O)n1c(=O)sc2ccccc21 | 100
O=C1c2ccccc2C(=O)N1c1nccs1 | 100
O=C1c2ccccc2NC(c2cccc(O)c2)N1O (stereo not drawn) | 96
O=C(O)CCC(=O)Nc1cc(Cl)ccc1Cl | 99
COc1ccc2c(c1)cc1n2CCN=C1N | 90
COC(=O)c1ccsc1NC(=O)C(C)C | 82
CC[C@H]1OC(=O)[C@H](C)[C@@H](O[C@H]2C[C@@](C)(OC)[C@@H](O)[C@H](C)O2)[C@H](C)[C@@H](O[C@@H]2O[C@H](C)C[C@H](N(C)C)[C@H]2O)[C@](C)(O)C[C@@H](C)C(=O)[C@H](C)[C@@H](O)[C@]1(C)O | 23*!
COc1ccc2cc3cc(C(=O)NCCC4=CCCCC4)sc3nc2c1 | 103
Cc1ccc(Nc2nc(N3CC(C)OC(C)C3)nc3c2cnn3C)cc1Cl (stereo not drawn) | 97
C[n+]1ccc(/C=C\c2ccco2)c2ccccc21 | 91
COc1ccc2nc(N=C(N)N)nc(C)c2c1 | 36*
C/C(N)=C/C(=O)c1ccccc1 | 109
CC(C)CC(NC(=O)C(Cc1ccccc1)NC(=O)CNC(=O)CNC(=O)C(N)Cc1ccc(O)cc1)C(=O)O (stereo not drawn) | 98
CCn1c2c(c3cc(Br)ccc31)CCCC2=O | 100
Cc1nn(C)c(Cl)c1S(=O)(=O)N(C)C | 99
SMILES | VACV E9 pol inh
CC(=O)Nc1c(C(=O)O)oc2ccc(Br)cc12 | 100
CCOc1ccc(N2CCc3c2nc2ccc(Br)cc2c3N)cc1 | 99
CCC(C)Cn1c(CC(C)(C)C)nc2ccccc21 (stereo not drawn) | 103
COc1ccc(-c2cc(=O)c3cc(OC(=O)c4ccc(OC)c(OC)c4)ccc3o2)cc1 | 99
Oc1ccc(-c2nc3sc(-c4ccc(O)cc4)nc3s2)cc1 | 101
O=C(O)c1oc2ccccc2c1COc1ccccc1 | 72*
CSc1nc(-c2ccccc2)nc2c1Cc1ccccc1O2 | 94
CC(C)c1ccc(S(=O)(=O)C2C(=O)N(C)C3(C)CC2c2ccccc2O3)cc1 (stereo not drawn) | 108
Nc1nccc(-c2ccco2)n1 | 98
O=S1(=O)CCN(Cc2ccc(OC(F)(F)F)cc2)CC1 | 108
Oc1ccc(Nc2nc(N3CCOCC3)c3ccccc3n2)cc1 | 89
CC(=O)OCC1=C(C(=O)O)N2C(=O)[C@@H](NC(=O)CSc3ccncc3)[C@H]2SC1 | 60*
